{"source": "the supplement of paper PMC3484114", "note": "± gives the standard deviation.", "data": [{"system": "OVCAR-3-derived ovarian cancer stem-like cells (spheroids)", "assay": "cell growth relative to untreated control; higher = more growth (less inhibition)", "settings": "2.29 µM; 96 h", "procedure,_shortened": "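Percent growth was calculated against untreated wells once blanks were subtracted and Grubbs outliers removed. The cells were OVCAR-3 spheroid-derived stem-like cells, trypsinized and plated at 50,000 cells/mL in stem cell medium on ultra-low attachment 96-well plates for a 24 h preincubation. They were then exposed to compounds at 2.29 uM for 96 h at 37°C, 5% CO2, in 4 replicate wells, and viability was measured by TOX8 resazurin fluorescence (ex 560/em 590 nm) after 4 h.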", "units": {"cell growth": "%"}, "values": [{"smiles": "CSC1SC[C@H]2C(=O)N(C)[C@@H](C(C)C)C(=O)OC[C@@H](NC(=O)c3cnc4ccccc4n3)C(=O)N[C@@H](C)C(=O)N(C)[C@@H]1C(=O)N(C)[C@@H](C(C)C)C(=O)OC[C@@H](NC(=O)c1cnc3ccccc3n1)C(=O)N[C@@H](C)C(=O)N2C", "note": "(stereo partly specified)", "cell growth": "19.7 ± 3.8"}, {"smiles": "CCOC(=O)/C(=C/c1ccc(N(C)C)cc1)N(CC)CC", "cell growth": "85 ± 9.3"}, {"smiles": "CN(C)c1ccc(/C=N/N=C2\\C(=O)Nc3c(Cl)cc(Cl)cc32)cc1", "cell growth": "106 ± 28"}, {"smiles": "CCOC(=O)/C=C/c1c(C)[nH]c(=O)[nH]c1=O", "cell growth": "91.2 ± 25"}, {"smiles": "O=[N+]([O-])c1cccc2c(N=Nc3ccc4ccccc4c3O)c(O)cc(S(=O)(=O)O)c12", "cell growth": "74.2 ± 40"}, {"smiles": "CN(C)c1ccc(/C=C2/C=Cc3ccccc32)cc1", "cell growth": "101 ± 8.1"}, {"smiles": "CCOC(=O)Nc1nc2ccc(Cn3cccc3)cc2[nH]1", "cell growth": "127 ± 20"}, {"smiles": "C(=C/c1nc2ccccc2o1)/c1ccc2c(c1)OCO2", "cell growth": "94 ± 16"}, {"smiles": "COc1ccc2c(O)c3[n+](cc2c1OC)CCc1cc2c(cc1-3)OCO2", "cell growth": "103 ± 14"}, {"smiles": "CC(=O)Oc1ccc(C(c2ccc(OC(C)=O)cc2)c2ccccn2)cc1", "cell growth": "20.8 ± 5.2"}, {"smiles": "CN(C)[C@@H]1C(=O)C(C(N)=O)=C(O)[C@@]2(O)C(=O)C3=C(O)c4c(O)cccc4C[C@H]3C[C@@H]12", "cell growth": "57.8 ± 20"}, {"smiles": "CCN(CC)C(=S)S", "cell growth": "61.6 ± 19"}, {"smiles": "O=C1C(=O)c2ccccc2C(O)=C1CC=C(Cl)Cl", "cell growth": "92.3 ± 30"}, {"smiles": "N#CC(C#N)=Cc1cccc(Oc2ccccc2)c1", "cell growth": "74.1 ± 8"}, {"smiles": "O=C1c2ccccc2-c2c1c1ccccc1c(=O)n2Cc1ccccc1", "cell growth": "86.2 ± 51"}, {"smiles": "CC(C)[Si]1(C(C)C)OCC2OC(n3cnc4c(N)ncnc43)C(N)C2O[Si](C(C)C)(C(C)C)O1", "note": "(stereo unspecified)", "cell growth": "85.1 ± 22"}]}]}
